The nature of assay [1]: NCI Yeast Anticancer Drug Screen. Data for the rad50 strain (AID 155).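 Also: 0% = growth of vehicle-only cultures of the same strain.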 The note with it: S. cerevisiae rad50 strain growth inhibition, active compounds read high. In outline:
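Genetically altered yeast (DNA repair pathway); compound treatment; growth inhibition vs vehicle ctrl.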

Assay [2] in a line: NCI Yeast Anticancer Drug Screen. Data for the mec2-1 strain (AID 157). Particulars: S. cerevisiae mec2-1 strain, active compounds read high. In outline: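 Readout is yeast growth inhibition, normalised to vehicle-treated controls, in the mec2-1 strain exposed to compound.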
Assay [3] is described as follows: NCI Yeast Anticancer Drug Screen. Data for the sgs1 mgt1 strain (AID 161).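 Also: 0% = growth of cultures given vehicle only.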 The note with it: S. cerevisiae sgs1 mgt1 strain, active compounds read high. In outline:
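Growth of a repair-deficient yeast mutant was monitored after compound treatment and expressed as inhibition relative to vehicle-treated cultures.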

The nature of assay [4]: NCI Yeast Anticancer Drug Screen. Data for the cln2 rad14 strain (AID 165).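 Also: 0% = growth equal to vehicle treated cultures.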 The note with it: S. cerevisiae cln2 rad14 strain, active compounds read high. In outline:
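Relative to vehicle controls, growth inhibition of compound-treated cln2 rad14 yeast was recorded.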

A short description of assay [5]: NCI Yeast Anticancer Drug Screen. Data for the bub3 strain (AID 167). The note with it: S. cerevisiae bub3 mutant strain, active compounds read high. The procedure, abridged:
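Yeast carrying a defined mutation is treated with each compound, and growth is compared with that of vehicle-exposed cells to give inhibition.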

Assay [6] in a line: NCI Yeast Anticancer Drug Screen. Data for the mlh1 rad18 strain (AID 175). Particulars: S. cerevisiae mlh1 rad18 strain growth inhibition, active compounds read high. The procedure, abridged: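 Test agents were incubated with a yeast strain of defined genotype (DNA damage repair defect). Inhibition of growth was derived by comparison with vehicle-exposed cultures.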
Where [7] appears, read: at 5.0 µM (retest, dose inferred, filed as 0.5).
Where [8] appears, read: at 50.0 µM (retest, dose inferred, filed as 5.0).

Compounds without any hit were thinned out: in the full panel of roughly 79,000, 15% have a hit. Unmarked numbers belong to inactive results. Calls of active or inactive are those of the source. Rule as the data show it: active = growth inhibition above about 70%; inactive = the rest.

With `Cc1nn(C(=O)c2ccncc2)c(C)c1N=Nc1ccccc1[N+](=O)[O-]`, the growth inhibition is 49% in assay [1] (setting [7]); 96% (active) in assay [1] (setting [8]); 61.3% in assay [1] (at 50.0 µM); 11% in assay [2] (setting [7]); 93% (active) in assay [2] (setting [8]); 20.6% in assay [2] (at 50.0 µM). The growth inhibition in assay [3] (setting [7]) was 11%; in assay [3] (setting [8]) it was 90% (active); in assay [3] (at 50.0 µM) it was 84.8% (active); in assay [4] (setting [7]) it was 21%; in assay [4] (setting [8]), 6%; in assay [4] (at 50.0 µM), -3.25%. The growth inhibition was -1% in assay [5] (setting [7]); 14% in assay [5] (setting [8]); 2.4% in assay [5] (at 50.0 µM); 4% in assay [6] (setting [7]); 94% (active) in assay [6] (setting [8]); 26.1% in assay [6] (at 50.0 µM).

For the molecule `COc1c2c(c(C)c3ccc4ccccc4c13)CCN=C2`, the growth inhibition in assay [1] (setting [7]) is -11%; in assay [1] (setting [8]), 93% (active); in assay [1] (at 50.0 µM), 80.2% (active); in assay [2] (setting [7]) it was -4%; in assay [2] (setting [8]), 95% (active); in assay [2] (at 50.0 µM), 43.3%. In addition, the growth inhibition in assay [3] (setting [7]) is -5%; in assay [3] (setting [8]) it was 96% (active); in assay [3] (at 50.0 µM) it was 88.2% (active); in assay [4] (setting [7]), -9%; in assay [4] (setting [8]), 83% (active); in assay [4] (at 50.0 µM), 13.4%. Moreover, the growth inhibition is 10% in assay [5] (setting [7]); 96% (active) in assay [5] (setting [8]); 79.2% (active) in assay [5] (at 50.0 µM); -9% in assay [6] (setting [7]); 93% (active) in assay [6] (setting [8]); 79.9% (active) in assay [6] (at 50.0 µM).

On to `NC(Cc1nn[nH]n1)C(=O)O` (stereo not given), for which the growth inhibition in assay [1] (setting [7]) was 3%; in assay [1] (setting [8]) it was -15%; in assay [1] (at 50.0 µM) it was -13.2%; in assay [2] (setting [7]) it was -6%; in assay [2] (setting [8]) it was -10%; in assay [2] (at 50.0 µM), -5.95%. The growth inhibition in assay [3] (setting [7]) was -16%; in assay [3] (setting [8]), -15%; in assay [3] (at 50.0 µM), -42.8%; in assay [4] (setting [7]), -11%; in assay [4] (setting [8]), -6%; in assay [4] (at 50.0 µM), 22.4%. The growth inhibition is 10% in assay [5] (setting [7]); -13% in assay [5] (setting [8]); 0.95% in assay [5] (at 50.0 µM); -18% in assay [6] (setting [7]); -6% in assay [6] (setting [8]); -23% in assay [6] (at 50.0 µM).

With `Cn1cc(NC(=O)c2cc(NC(=O)CCCCCCC(=O)Nc3cc(C(=O)Nc4cc(C(=O)NCCC(=N)N)n(C)c4)n(C)c3)cn2C)cc1C(=O)NCCC(=N)N`, the growth inhibition in assay [1] (setting [7]) is 87% (active); in assay [1] (setting [8]), 98% (active); in assay [1] (at 50.0 µM) it was 91.8% (active); in assay [2] (setting [7]) it was 89% (active); in assay [2] (setting [8]), 99% (active); in assay [2] (at 50.0 µM), 93.8% (active). The growth inhibition in assay [3] (setting [7]) was 82% (active); in assay [3] (setting [8]), 99% (active); in assay [3] (at 50.0 µM), 93% (active); in assay [4] (setting [7]), 44%; in assay [4] (setting [8]) it was 95% (active); in assay [4] (at 50.0 µM), 91.3% (active). In addition, the growth inhibition in assay [5] (setting [7]) was 92% (active); in assay [5] (setting [8]), 98% (active); in assay [5] (at 50.0 µM), 92.2% (active); in assay [6] (setting [7]) it was 90% (active); in assay [6] (setting [8]), 98% (active); in assay [6] (at 50.0 µM), 92.2% (active).

As for `COc1ccc(N2CCN(CC(O)COc3cc4c(c5c3CCCC5)CCCC4)CC2)cc1` (stereo not given), the growth inhibition in assay [1] (setting [7]) was 15%; in assay [1] (setting [8]), 98% (active); in assay [1] (at 50.0 µM) it was 45.4%; in assay [2] (setting [7]), 17%; in assay [2] (setting [8]), 98% (active); in assay [2] (at 50.0 µM), 99% (active). Further, the growth inhibition in assay [3] (setting [7]) was 22%; in assay [3] (setting [8]), 97% (active); in assay [3] (at 50.0 µM), 54.7%; in assay [4] (setting [7]) it was 6%; in assay [4] (setting [8]), 98% (active); in assay [4] (at 50.0 µM), 84.2% (active). Further, the growth inhibition in assay [5] (setting [7]) was 13%; in assay [5] (setting [8]), 97% (active); in assay [5] (at 50.0 µM) it was 92% (active); in assay [6] (setting [7]) it was 9%; in assay [6] (setting [8]) it was 96% (active); in assay [6] (at 50.0 µM) it was 77.6% (active).

On to `O=C(C[N+]1(CCc2ccccc2)CCOCC1)c1ccc(-c2ccccc2)cc1`, for which the growth inhibition in assay [1] (setting [7]) was 2%; in assay [1] (setting [8]) it was 52%; in assay [1] (at 50.0 µM) it was 79.3% (active); in assay [2] (setting [7]) it was 19%; in assay [2] (setting [8]), 71% (active); in assay [2] (at 50.0 µM), 92.5% (active). Further, the growth inhibition in assay [3] (setting [7]) is -5%; in assay [3] (setting [8]) it was 93% (active); in assay [3] (at 50.0 µM), 96.7% (active); in assay [4] (setting [7]), -5%; in assay [4] (setting [8]), 34%; in assay [4] (at 50.0 µM), 98.4% (active). Moreover, the growth inhibition was -2% in assay [5] (setting [7]); 66% in assay [5] (setting [8]); 92.8% (active) in assay [5] (at 50.0 µM); 12% in assay [6] (setting [7]); 93% (active) in assay [6] (setting [8]); 98.2% (active) in assay [6] (at 50.0 µM).

As to `O=C(NN1C(=O)C(Cl)C1c1ccc(O)cc1)c1ccccc1O` (stereo not given), the growth inhibition in assay [1] (setting [7]) was -4%; in assay [1] (setting [8]), 78% (active); in assay [1] (at 50.0 µM) it was 79.5% (active); in assay [2] (setting [7]), 13%; in assay [2] (setting [8]) it was 79% (active); in assay [2] (at 50.0 µM), 61%. For the same molecule, the growth inhibition in assay [3] (setting [7]) is 0%; in assay [3] (setting [8]), 72% (active); in assay [3] (at 50.0 µM), 69.9%; in assay [4] (setting [7]), 13%; in assay [4] (setting [8]), 63%; in assay [4] (at 50.0 µM), 44%. Moreover, the growth inhibition in assay [5] (setting [7]) was 11%; in assay [5] (setting [8]), 90% (active); in assay [5] (at 50.0 µM), 71.1% (active); in assay [6] (setting [7]), 20%; in assay [6] (setting [8]), 91% (active); in assay [6] (at 50.0 µM), 67.7%.

For `O=C1/C(=C/c2ccc(Cl)cc2)CCC/C1=C\c1ccc(O)c(CN2CCCCC2)c1`, the growth inhibition is 31% in assay [1] (setting [7]); 52% in assay [1] (setting [8]); 2.4% in assay [1] (at 50.0 µM); 2% in assay [2] (setting [7]); 17% in assay [2] (setting [8]); 1.75% in assay [2] (at 50.0 µM). Moreover, the growth inhibition is 7% in assay [3] (setting [7]); 20% in assay [3] (setting [8]); 69% in assay [3] (at 50.0 µM); 7% in assay [4] (setting [7]); 24% in assay [4] (setting [8]); 51.9% in assay [4] (at 50.0 µM). In addition, the growth inhibition is -48% in assay [5] (setting [7]); 17% in assay [5] (setting [8]); 72.3% (active) in assay [5] (at 50.0 µM); 16% in assay [6] (setting [7]); 20% in assay [6] (setting [8]); 90.6% (active) in assay [6] (at 50.0 µM).

With `CCOC(=O)c1ccc2c3c([nH]c2c1C)-c1ccccc1CC3`, the growth inhibition in assay [1] (setting [7]) is 12%; in assay [1] (setting [8]), 93% (active); in assay [1] (at 50.0 µM), 93.5% (active); in assay [2] (setting [7]), -7%; in assay [2] (setting [8]), 94% (active); in assay [2] (at 50.0 µM) it was 94% (active). In addition, the growth inhibition in assay [3] (setting [7]) was 14%; in assay [3] (setting [8]), 95% (active); in assay [3] (at 50.0 µM), 94.7% (active); in assay [4] (setting [7]), -9%; in assay [4] (setting [8]) it was 91% (active); in assay [4] (at 50.0 µM), 90.7% (active). In addition, the growth inhibition was 1% in assay [5] (setting [7]); 94% (active) in assay [5] (setting [8]); 94.2% (active) in assay [5] (at 50.0 µM); 14% in assay [6] (setting [7]); 94% (active) in assay [6] (setting [8]); 91.9% (active) in assay [6] (at 50.0 µM).

For `N#Cc1cccc2c1Sc1ccccc1N2`, the growth inhibition in assay [1] (setting [7]) was 22%; in assay [1] (setting [8]), 31%; in assay [1] (at 50.0 µM) it was 88.6% (active); in assay [2] (setting [7]), 6%; in assay [2] (setting [8]), -9%; in assay [2] (at 50.0 µM) it was 92.8% (active). The growth inhibition in assay [3] (setting [7]) is 1%; in assay [3] (setting [8]) it was 6%; in assay [3] (at 50.0 µM), 89.2% (active); in assay [4] (setting [7]) it was -5%; in assay [4] (setting [8]), -6%; in assay [4] (at 50.0 µM) it was 90.1% (active). The growth inhibition is -26% in assay [5] (setting [7]); 6% in assay [5] (setting [8]); 91.3% (active) in assay [5] (at 50.0 µM); -7% in assay [6] (setting [7]); 7% in assay [6] (setting [8]); 60.5% in assay [6] (at 50.0 µM).
